Screens: PubChem BioAssay, several laboratories
PLAP activator: activators of human placental alkaline phosphatase | P05187 | purified PLAP enzyme, luminescent substrate read-out; stronger effect = higher value | activation fold at 20 µM | 1.2% of 96,000 active | AID 696; in the data active means activation fold above about 2
Cdc25B inh: human M-phase inducer phosphatase 2 inhibition; recombinant Cdc25B, OMFP fluorescence Ex485/Em525; inhibition, %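 (compounds tested at 10 µM final in the well)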; 0.1% of 65,000 active; in the data active means inhibition above about 50%
BAP1 block: human BAP1 deubiquitinase inhibition; Q92560; recombinant BAP1, Ub-AMC hydrolysis fluorescence kinetic; stronger effect = lower value; calls only at 20 µM; 0.48% of 72,000 active; AID 436;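 active means activity remaining at or below 50% of control, provided the compound also passes the data quality filters; inactive means the rest, including low values that fail the filters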;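 further: 100% = DMSO wells rate and 0% = substrate alone blank rate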
DUSP1 inh: blocks human MKP-1 phosphatase activity. P28562. recombinant MKP-1, OMFP hydrolysis fluorescence. inhibition, %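 (compounds tested at a single concentration somewhere between 10 and 100 µM)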. 0.15% of 65,000 active;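 active means inhibition above about 50%, limit read from the data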;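 further: 0% = DMSO max control wells and 100% = wells with enzyme stopped by NaOH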
HePTP inhibitor: blocks human HePTP tyrosine phosphatase; P35236; recombinant HePTP phosphatase activity, OD absorbance; inhibition, % at 20 µM; 0.64% of 110,000 active; AID 521; in the data active means inhibition above about 50%;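 further: plate controls were vehicle for no effect and reference inhibitor for full effect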
Target sequence (P35236 whole entry, looked up): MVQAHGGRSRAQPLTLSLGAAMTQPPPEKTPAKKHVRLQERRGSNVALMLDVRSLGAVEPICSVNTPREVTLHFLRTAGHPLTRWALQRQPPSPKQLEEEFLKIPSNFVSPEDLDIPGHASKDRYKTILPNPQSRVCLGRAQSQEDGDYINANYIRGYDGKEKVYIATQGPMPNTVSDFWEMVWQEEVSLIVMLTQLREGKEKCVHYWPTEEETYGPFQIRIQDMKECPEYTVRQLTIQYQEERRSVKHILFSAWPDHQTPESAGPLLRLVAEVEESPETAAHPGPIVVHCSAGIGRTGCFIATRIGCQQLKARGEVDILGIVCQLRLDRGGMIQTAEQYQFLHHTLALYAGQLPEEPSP
* marks the source's active call; other numbers are inactive results; i = inactive; u = inconclusive; x = no result given; + = active, no number. Shown are actives, neighbours in structure and some others; about 1.4% of the full set was active somewhere.

SMILES	PLAP activator	Cdc25B inh	BAP1 block	DUSP1 inh	HePTP inhibitor
CC1=C(C(=O)OCC(C)C)C(c2ccc(Br)cc2)NC(=O)N1 (stereo unspecified)	x	x	i	x	59.6*
Cc1cc(=O)[nH]c(Nc2nc(C)c3cccc(C)c3n2)n1	x	x	x	x	11.4
COc1ccc(NS(=O)(=O)c2cccc(C(=O)N/N=C(\C)c3ccc(-n4ccnc4)cc3)c2)cc1	2.1*	x	x	x	x
O=C(COc1ccc(Cl)cc1)Nc1ccc2oc(-c3ccccc3F)nc2c1	x	x	x	x	57.1*
CCC1(C)CC(CC#N)(c2ccccc2OC)CCO1 (stereo unspecified)	x	x	x	x	104.2*
O=C1NC(=S)S/C1=C/c1ccc(-c2ccc(F)cc2)o1	x	x	x	x	-10.6
COCCN1C=C(C(=O)OC)C(c2ccc(OC)c(OC)c2)C(C(=O)OC)=C1	1.4	-15.6	i	6.9	-5.2
CCCCNC(=O)CCC(=O)Nc1ccc2nc(N3CCOCC3)cc(C)c2c1	1.1	-9.9	x	6.3	4.5
CCN(C(=O)CCc1nc(-c2ccc(OC)cc2)no1)c1cc(OC)ccc1OC	2*	-16.0	i	16.9	1.1
O=C(Nc1ccccc1F)c1cc(-c2ccco2)nc2ccccc12	x	x	x	x	24.0
Cc1ccc(C)n1/N=C1\NC(=O)CS1	x	x	x	x	99.4*
Nc1nc2n(n1)C(C(F)(F)F)CC(c1ccco1)N2 (stereo unspecified)	x	x	x	x	-15.3
Cc1c(Cl)ccc2c1NC(C(=O)O)C1CC=CC21 (stereo unspecified)	x	x	x	x	103.2*
Cn1c(=O)oc2cc(S(=O)(=O)NCCC(=O)NC3CCCC3)ccc21	1.1	-18.7	i	51.5*	5.5
CCOc1ccc(OCC)c(NC(=O)C2CCCN(S(=O)(=O)c3c(C)n[nH]c3C)C2)c1 (stereo unspecified)	2*	-6.9	i	1.8	3.8
CCCCOC(=O)c1ccc(NS(=O)(=O)c2cc(-c3nnnn3CC)ccc2OC)cc1	2.2*	-15.3	i	9.3	-11.2
CCOC(=O)c1ccc(N2C(=O)c3n[nH]c(C)c3C2c2cccnc2)cc1 (stereo unspecified)	2.3*	-7.9	i	-20.1	3.7
[O-]/[N+](=C/c1cccnc1)c1ccc(Br)cc1	1.1	46.9	i	u	6.6
Nc1ccc(-c2ccc(S(=O)(=O)c3ccc(-c4ccc(N)cc4)cc3)cc2)cc1	x	x	x	x	-16.1
CCCOc1ccc(/C=C2\C(=O)NN(c3ccccc3)C2=O)cc1	x	x	x	x	7.7
COc1ccc(CNC(=O)Cn2nc(C)c([N+](=O)[O-])c2C)cc1	x	x	x	x	6.5
O=C(NC1CC1)c1cc(-c2ccccn2)nc2ccccc12	0.9	x	x	x	x
CN1C(=O)/C(=C/C=C/c2ccco2)SC1=S	x	x	x	x	52.0*
CCOC(=O)C1NN=C(C(=O)c2ccccc2)C1c1ccc(OC)cc1 (stereo unspecified)	x	x	x	x	103.6*
Cc1cc2nc(SCc3ccc(Cl)cc3)nc(C)c2cc1C	x	x	x	x	-6.0
SMILES	PLAP activator	Cdc25B inh	BAP1 block	DUSP1 inh	HePTP inhibitor
COc1cc(C=C2C(=O)NC(=O)NC2=O)cc(I)c1OCc1ccc(Cl)cc1	x	x	x	x	6.6
COc1ccc(NC(=O)COc2c(C)cc(C)cc2C)c(OC)c1	x	x	x	x	-0.9
CCOC(=O)CC(=O)CSc1nnc2sc3ccccc3n12	0.9	1.1	i	77.7*	4.8
COc1cccc(C(=O)NCCNc2ccc(C(F)(F)F)cc2[N+](=O)[O-])c1	x	x	x	x	-0.4
O=C1OC(c2ccccc2F)=N/C1=C\c1ccc(Br)cc1	x	x	x	x	8.8
O=C(N=Nc1c(O)[nH]c(=O)[nH]c1=O)c1ccc2c(c1)OCO2	x	x	x	x	-3.9
Clc1ccccc1CN1CCN(Cc2c[nH]c3ccccc23)CC1	x	x	i	x	6.9
COc1cccc(-c2nnc(NC(=O)c3cccc(F)c3)o2)c1	x	-15.8	i	11.4	-2.3
Nc1ccc2[nH]nc3c2c1C(=O)c1ccccc1-3	x	x	x	x	5.4
CCOc1ccc(N2C(=O)NC(=O)/C(=C\c3ccc(OC)cc3C)C2=O)cc1	x	x	x	x	1.3
Cc1onc(-c2c(F)cccc2Cl)c1C(=O)NC1CCSC1=O (stereo unspecified)	2.1*	x	x	x	x
O=C(Nc1ccc2nn(-c3ccc(F)cc3)nc2c1)c1ccc(Br)o1	x	x	x	x	81.1*
O=C(O)CCCCCN1C(=O)C(=O)/C(=C(/O)c2ccc(Cl)cc2)C1c1ccc2c(c1)OCO2 (stereo unspecified)	x	x	x	x	-5.6
CC(C)Oc1ccc(-c2cc(C(=O)O)c3ccccc3n2)cc1	x	x	x	x	104.4*
Cc1ccc(-c2nn(-c3ccccc3)c3[nH]c(=O)c(CNCCN(C)C)cc23)cc1	2.7*	-26.6	i	6.5	-7.6
Cc1nnc(NC(=O)c2cc(-c3cccs3)nc3ccccc23)s1	x	x	x	x	101.8*
COC(=O)c1c(NC(=O)CCc2ccccc2)sc2c1CCCC2	x	x	x	x	-20.2
O=C1CC(c2ccc(Cl)cc2)CN1C(=O)Nc1ccccc1 (stereo unspecified)	x	x	x	x	0.1
Cc1ccc(SCc2[nH]nc3c2C2(C(=O)Nc4ccc(F)cc42)C(C#N)=C(N)O3)cc1 (stereo unspecified)	2*	x	x	x	x
COCCOC(=O)C1=C(C)NC(=O)NC1c1ccc(C)s1 (stereo unspecified)	x	x	x	x	-21.0
O=C1OC(Nc2ncccn2)(c2ccccc2)c2ccccc21 (stereo unspecified)	x	x	x	x	3.6
CCOc1cccc(-c2nn3c(-c4cc(C)[nH]n4)nnc3s2)c1	2.4*	7.1	i	15.0	-8.8
COc1cc(/C=C2/C(=O)NN(c3ccc(Br)cc3)C2=O)c([N+](=O)[O-])cc1OC	x	x	x	x	2.1
Cc1sc2nc(-c3ccc(N(C)C)c(Br)c3)[nH]c(=O)c2c1C	x	x	x	x	-18.7
CCCc1cc(=O)oc2c(CN3CCCC3)c(O)ccc12	1.3	-23.6	x	-28.1	-9.3
SMILES	PLAP activator	Cdc25B inh	BAP1 block	DUSP1 inh	HePTP inhibitor
COc1ccc(-c2noc(CCC(=O)N(C)c3cccc(C)c3)n2)cc1	1.5	-20.6	i	12.6	4.3
O=C(Nc1cccc2ccccc12)c1cc(-c2ccco2)nc2ccccc12	x	x	x	x	102.0*
CC(C)n1c(N2CCN(C(=O)c3cccs3)CC2)nc2ccccc21	1.7	14.6	i	-9.2	-0.1
CN(C)C(=O)CSc1nnc2sc3ccccc3n12	0.9	-1.6	i	0.5	7.3
Cc1ccc(S(=O)(=O)N2CCCCC2C)cc1 (stereo unspecified)	x	x	x	x	-8.3
Cc1nc2cc(-c3ccccc3)nn2c(C)c1C	x	x	x	x	2.1
Cc1ccccc1NC(=O)COc1ccccc1	x	x	x	x	-3.4
CC(C)N(CCC(=O)c1ccc2ccccc2c1)Cc1ccccc1	x	x	+	x	x
Cc1csc(NC(=O)c2nc(-c3ccccc3)n(-c3ccccc3)n2)n1	2.8*	-9.8	i	-6.3	8.0
O=C(CSc1nc2ccc(N3C(=O)c4ccccc4C3=O)cc2s1)Nc1cccc([N+](=O)[O-])c1	x	x	x	x	79.6*
